A selection: hits, their analogues and other compounds. The true share with any hit is near 3.1%.
TSHR antagonist – Antagonists of the Thyroid Stimulating Hormone Receptor: HTS campaign. Thyrotropin receptor (Homo sapiens), P16473. TSHR-expressing cells, TSH-stimulated cAMP HTRF, 2 h; hits give low values. activity change, negative = inhibition, % at 11.5 µM. 330,000 compounds, 0.2% hits. AID 504810, 2011;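 active = activity change below a set negative limit, meaning inhibition stronger than a set level, cut at about -70% in these data; inconclusive = activity change between two set negative limits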; note: % is set by controls: 0 for no effect and ±100 for the full control effect
Target sequence (P16473 whole entry, looked up): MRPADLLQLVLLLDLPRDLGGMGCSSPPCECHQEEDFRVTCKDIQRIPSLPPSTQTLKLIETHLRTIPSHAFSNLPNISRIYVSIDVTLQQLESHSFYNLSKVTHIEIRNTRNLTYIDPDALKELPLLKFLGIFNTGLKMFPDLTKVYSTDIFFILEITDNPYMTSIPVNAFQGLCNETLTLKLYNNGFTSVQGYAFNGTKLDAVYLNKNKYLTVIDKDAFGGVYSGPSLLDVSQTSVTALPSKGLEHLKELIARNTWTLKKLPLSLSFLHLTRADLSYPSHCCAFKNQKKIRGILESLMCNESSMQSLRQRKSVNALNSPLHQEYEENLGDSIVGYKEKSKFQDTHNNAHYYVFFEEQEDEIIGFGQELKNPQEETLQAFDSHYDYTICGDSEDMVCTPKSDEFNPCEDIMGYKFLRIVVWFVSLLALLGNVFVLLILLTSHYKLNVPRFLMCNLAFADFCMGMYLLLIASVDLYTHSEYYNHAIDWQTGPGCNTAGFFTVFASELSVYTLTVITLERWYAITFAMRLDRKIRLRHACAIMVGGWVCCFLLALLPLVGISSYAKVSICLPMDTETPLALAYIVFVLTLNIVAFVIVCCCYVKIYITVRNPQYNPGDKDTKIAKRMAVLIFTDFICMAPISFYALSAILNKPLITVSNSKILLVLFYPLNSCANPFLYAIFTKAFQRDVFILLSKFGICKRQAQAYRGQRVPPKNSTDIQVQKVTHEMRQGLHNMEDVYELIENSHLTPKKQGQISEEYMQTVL
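TSHR-expressing cells were treated with compounds, then stimulated with TSH at EC80 (4nM final) for 2 hours at 37 deg C. Cellular cAMP was measured by HTRF competition between lysate cAMP and cAMP-d2 for a cryptate-labelled anti-cAMP antibody.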
VDR inh – Inhibitors of the vitamin D receptor (VDR): qHTS | VDR-SRC2-3 peptide fluorescence polarization, 2 h | Potency, µM, without a hit: max response, negative = inhibition, actives largely listed as inhibitors | 400,000 compounds, 0.93% hits | Vitamin D3 receptor (Homo sapiens), P11473; note: potency is the fitted concentration of half-maximal effect; % is set by controls: 0 for no effect and ±100 for the full control effect
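Signal is fluorescence polarization, reporting how far test compounds block the interaction of VDR with the SRC2-3 coregulator peptide after a 2 h room-temperature incubation.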
Vif-A3F inh – qHTS for Inhibitors of Vif-A3F Interactions: qHTS. HeLa A3F-eYFP + Vif (tagged APOBEC3F with the HIV-1 protein that degrades it), YFP fluorescence increase. Potency, µM (doses to about 46.1 µM), for the others: top-dose activity, negative = active. 390,000 compounds, 0.2% hits. AID 602313, 2012; note: potency is the fitted concentration of half-maximal effect; % of control where 0% means no effect; nearly all actives have a fitted effect of over 65% in size
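Fluorescence increase (Ex 488/Em 500-530) after overnight compound treatment at 37 deg C flags inhibition of Vif-driven A3F-eYFP loss in stable HeLa A3F-eYFP/Vif cells seeded overnight beforehand.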
PLK1 PBD inh – qHTS for Inhibitors of PLK1-PDB (polo-like kinase 1 - polo-box domain): Primary Screen; Serine/threonine-protein kinase PLK1 (Homo sapiens), P53350; Plk1 PBD binding of FITC phosphopeptide, fluorescence polarization; Potency, µM, inactives show max response, negative = inhibition, actives largely listed as inhibitors; 360,000 compounds, 2.8% hits; note: potency is the fitted concentration of half-maximal effect; series mostly up to about 57 µM; % is set by controls: 0 for no effect and ±100 for the full control effect; nearly all actives have a fitted effect of over 65% in size
Vif-APOBEC3G blk – qHTS for Inhibitors of Vif-A3G Interactions: qHTS; 410,000 compounds, 0.076% hits; AID 602310, 2012; HeLa A3G-eYFP + Vif (tagged APOBEC3G with the HIV-1 protein that degrades it), YFP fluorescence, overnight; Potency, µM (highest dose often 46.1 µM), without a hit: top-dose activity, negative = active, usual class: inhibitors; DNA dC->dU-editing enzyme APOBEC-3G (Homo sapiens), Q9HC16; note: potency is the fitted concentration of half-maximal effect; % is set by controls: 0 for no effect and ±100 for the full control effect; nearly all actives have a fitted effect of over 60% in size
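HeLa cells stably expressing Vif and C-terminally eYFP-tagged A3G, seeded overnight at 37 deg C, then exposed to compound by pintool overnight at 37 deg C. Rise in yellow fluorescence (Ex 488/Em 500-530, Acumen) marks blocked Vif-driven A3G degradation.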
* = called active by the depositor; ? = inconclusive; . = no result shown. Unless noted, calls come from the whole dose curve; as a rule, active = well fitted curve in the direction sought with a large enough effect; inconclusive = small, poorly fitted or top-dose-only effect, or another doubt; inactive = no such curve, though single readings can be large; an effect the other way counts as inactive or inconclusive.

SMILES	TSHR antagonist	VDR inh	Vif-A3F inh	PLK1 PBD inh	Vif-APOBEC3G blk
CC(C)(C)n1ncc2c(=O)n(Cc3c(F)cc(Cl)cc3F)cnc21	.	.	.	.	-5.2%
CCOC(=O)c1c(O)c(Cl)c(C)[nH]c1=O	8.7	5.3%	?	26.7µM*	0.7%
O=C1NC(=O)/C(=C\c2ccc(Cl)nc2)S1	-14.4	?	4.4%	26.7µM*	-1.3%
CN(Cc1ccco1)c1ncncc1-c1ccccc1C(F)(F)F	.	50.1µM*	.	.	.
CCCCCCC[n+]1ccc(/C=C/c2c[nH]c3ccccc23)cc1	.	.	.	.	7.7%
CCOC(=O)N(CC)OC(=O)Nc1ccc(Cl)cc1	23.6	-23.7%	-0.7%	8.44µM*	1.4%
Cc1ccc(/C=N\NC(=O)CCc2n[nH]c(=O)[nH]c2=O)o1	3.8	?	5.4%	16.8µM*	1.5%
CC(=O)NC(=S)NNC(=O)COc1ccc([N+](=O)[O-])cc1	-0.2	-3.7%	-2.0%	21.2µM*	-5.0%
CC(=O)c1ccccc1OC(=O)COc1ccc(Cl)cc1C	1.7	?	-5.4%	21.2µM*	2.7%
CN(C)c1ccc(C=c2c3cc([N+](=O)[O-])ccc3n3c2cc(-c2ccccc2)[n+]3C)cc1	.	?	-1.2%	2.67µM*	1.6%
Cn1nnnc1Sc1ncnc2scc(-c3ccc(C(F)(F)F)cc3)c12	6.1	-16.8%	0.4%	.	?
COc1cc2ccccc2cc1C(=O)OCC(=O)Nc1ccc(Br)cc1	.	.	.	.	-13.9%
C[N+]1(C)CCC(=C2c3ccccc3CC(=O)c3sccc32)CC1	30.7	-20.5%	-3.3%	37.7µM*	-6.5%
Cc1cccc(-c2nc3ccccc3c(=O)n2NC(=S)N(C)C)c1	5.3	50.1µM*	10.5%	2.99µM*	-0.8%
COc1cc(C(=O)Oc2cc(C)cc(C)c2)cc(OC)c1OC	7.2	13.5%	-6.3%	1.6%	-3.4%
COc1c(O)cc2c(c1O)[C@@H]1O[C@@H](CO)[C@@H](O)[C@@H](O)[C@@H]1OC2=O	.	-2.8%	.	.	.
c1ccc(Cn2c(SCc3nc4ccccc4s3)nnc2-c2ccco2)cc1	-14.5	-23.7%	-8.7%	21.2µM*	?
CCOc1ccc(C(c2c(O)nc(SC)n(C)c2=O)c2c(O)nc(SC)n(C)c2=O)cc1	2.2	39.8µM*	-0.4%	11.9µM*	2.0%
CC(C)NC(=O)c1onc(CSc2ccc(F)cc2)c1C(=O)O	18.6	-10.1%	1.0%	-5.9%	-5.5%
COc1ccc(C2CC2/C(=N/O)c2ccccc2)cc1 (stereo not drawn)	-4.3	20µM*	-14.6%	13.4µM*	3.0%
CN1C(=O)C2(C(C#N)=C(N)Oc3n[nH]c(-c4ccc(Cl)cc4)c32)c2ccccc21 (stereo not drawn)	7.9	-5.2%	0.0%	-0.6%	-0.7%
CCc1nnc2c(NCCc3ccc(OC)c(OC)c3)nc3ccccc3n12	-4.2	?	1.3%	26.7µM*	-0.6%
Clc1ccc(-c2nnc3sc(Cc4cccs4)nn23)c(Cl)c1	-10.3	-17.8%	-1.5%	-5.6%	-1.5%
CS(=O)(=O)N(CC(=O)N1CCN(c2ccccc2)CC1)C1CCCCC1	4.0	?	-2.5%	26.7µM*	-0.6%
O=S(=O)(Nc1cccc(Cl)c1)c1ccc2oc(=S)[nH]c2c1	-5.6	?	3.4%	33.6µM*	-7.5%
SMILES	TSHR antagonist	VDR inh	Vif-A3F inh	PLK1 PBD inh	Vif-APOBEC3G blk
Cc1cccc(CNc2ncnc3ccc(-c4ccc5c(ccn5C)c4)cc23)c1	-8.2	.	.	.	.
Cc1noc(C)c1C(=O)OCC(=O)Nc1ccccc1SCC#N	5.2	11.8%	22.4µM*	1.9%	-18.8%
CCN(CC)c1ccc2cc(-c3nc(-c4ccccc4)no3)c(=O)oc2c1	.	6.2%	?	.	-34.1%
COc1ccc2[nH]c3c(c2c1)CCNC3c1ccc([N+](=O)[O-])o1 (stereo not drawn)	-4.5	?	25.1µM*	?	?
CC(C)(C)C(=O)OCCNc1nc(-c2cccs2)nc2ccccc12	.	10.3%	.	.	.
COC(=O)C(C(=O)OC)C(Cc1cc(F)cc(F)c1F)NC=O (stereo not drawn)	.	-7.8%	.	.	.
COc1ccc(-c2cc3nc(C4CCN(C(=O)OC(C)(C)C)CC4)c(C(=O)Nc4cc(Cl)cc(Cl)c4)cn3n2)cc1	.	-6.5%	-4.6%	.	-1.3%
O=[N+]([O-])c1cccc(OCc2cn3cccnc3n2)c1	-0.5	-3.2%	10.6%	26.7µM*	0.1%
Cc1ccc(NC(=O)c2cnn3c2NC(=C2CC2)C=C3C(F)F)cc1C	.	.	.	.	0.9%
CCOC(=O)c1cnc(-c2ccccc2)nc1N1CCOCC1	6.3	-4.1%	-5.2%	1.9%	-9.2%
Cc1ccc(C)c(OC2=NS(=O)(=O)c3ccccc32)c1	5.7	-16.8%	-17.2%	11.9µM*	-1.6%
Cc1noc(NS(=O)(=O)c2ccc(N/C=C\C(=O)c3cccc4ccccc34)cc2)c1C	5.2	?	8.8%	23.8µM*	-4.0%

Bioassay records as filed in PubChem.
